# Results reported in PubChem BioAssay.
# Activity calls are given as the source filed them. Cut-off read from the data, not from the text of the source, unless noted: active = plate-normalised HSF1 focus index below about 0.46; inactive = the rest.
# Assay: inhibitors of Cryptococcus chitosan production, flow cytometry, Cibacron Brilliant Red staining (AID 1347148; call rule not given here;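 note: compound exposure lasted three days at 37 degrees C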)
# Settings: Cryptococcus neoformans chitosan, stronger effect = lower value; at 10 µM unless noted
row,SMILES,fold fluorescence
1,COc1cccc(-c2cc(=O)c3ccccc3o2)c1N,6.5 [at 187.1 µM] (inactive)
2,O=C1Nc2ccc(I)cc2/C1=C/c1cc(Br)c(O)c(Br)c1,4.68 [at 96 µM] (inactive)
3,O=C1NC(=O)C(c2ccccc2[N+](=O)[O-])=C1Nc1ccc(O)c(Cl)c1,5.23 [at 139 µM] (inactive)
4,CCOC(=O)C1=C(N)Oc2ccc(Br)cc2C1C(C#N)C(=O)OCC (stereo unspecified),6.68 [at 122.2 µM] (inactive)

# Assay: modifiers of HSF1 nuclear foci, imaging, Selleck Cancer Library (AID 1347162)
# Settings: human cells, at 10 µM; SSMD: measured here: HSF1 foci SSMD mean; cell count: measured here: cell number; plate-normalised HSF1 focus index: stronger effect = lower value
SMILES,plate-normalised HSF1 focus index,cell count,SSMD
O=c1[nH]nc(Sc2ncc([N+](=O)[O-])s2)n1-c1ccc2c(c1)OCCO2,0.592 (inactive),5980,-8.15
CS(=O)c1ccc(-c2nc(-c3ccc(F)cc3)c(-c3ccncc3)[nH]2)cc1 (stereo unspecified),1.16 (inactive),7460,2.53
O=c1cc(-c2cccc3c2Sc2ccccc2S3)oc(N2CCOCC2)c1,1.15 (inactive),6680,2.97
CCOc1cc(C(=O)Nc2ccc(Cl)c(-c3nc4ccccc4[nH]3)c2)cc(OCC)c1OCC,1.26 (inactive),6790,4.38
O=C(O)CCc1ccc(NCc2cccc(Oc3ccccc3)c2)cc1,1.21 (inactive),6830,3.5
CCN(CC)CCCC(C)Nc1nc(C)cc(Nc2ccc3nc(C)cc(N)c3c2)n1 (stereo unspecified),1.21 (inactive),7010,3.48
CN1C(=O)C(Cc2c[nH]c3ccccc23)NC1=S (stereo unspecified),1.1 (inactive),7350,1.64
CCOc1ccc(Nc2nc(-c3c(C)nc4ccccn34)cs2)cc1,1.25 (inactive),6300,4.16
O=C(O)c1ccc2cc(-c3ccc(O)c(C45CC6CC(CC(C6)C4)C5)c3)ccc2c1,1.1 (inactive),6920,1.71
